# Measurements from PubChem BioAssay (EPA / NIEHS).
# Some compounds were tested as several samples or in several runs, with calls that do not always agree. Calls of active or inactive are those of the source. The calls were made as follows: active = hit-call score of the fitted dose curve at least 0.9, where 1 is the maximum; inactive = score below 0.9.
# Columns and labels:
# [1] = biological target: Bile acid receptor (Homo sapiens) (UniProt Q96RI1); experiment: ATG_IR1_CIS: Attagene CIS-FACTORIAL HepG2 Assay for human Nuclear Receptor Subfamily 1 Group H Member 4 (NR1H4), IR1 submotif (AID 2282946); conditions: IR1 reporter transcription, actives raise or lower the signal
# In short: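 Fluorescence of capillary-separated, HpaI-digested RT-PCR reporter products gave IR1-element mRNA induction in HepG2 cells 24 h after dosing. Endogenous transcription factors drove the cis-regulated reporters; activity was fitted bidirectionally against DMSO.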
# [2] = ATG_GRE_CIS: Attagene CIS-FACTORIAL HepG2 Assay for human Glucocorticoid Response Elements (GRE) (AID 2282947); conditions: HepG2 GRE cis-reporter, Attagene multiplex mRNA; actives raise or lower the signal
# In short: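 Fluorescence intensity of reporter-specific cDNA fragments, separated by capillary electrophoresis, provides the signal. Constructs carry cis-regulating promoters in transiently transfected HepG2 liver cells; 24 h incubation; fitting is bidirectional against DMSO.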
# [3] = ATG_ISRE_CIS: Attagene CIS-FACTORIAL HepG2 Assay for human Interferon Regulatory Factor 1 (IRF1) binding to an Interferon-Stimulated Response Element (ISRE) (AID 2282948); conditions: HepG2 ISRE cis-reporter (Attagene), mRNA transcription readout; actives raise or lower the signal
# In short: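 Uses HepG2 liver cells transfected with cis-regulated reporters and measures mRNA 24 h post-dosing through RT-PCR, primer-extension labelling and capillary electrophoresis, with DMSO as negative control.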
# [4] = ATG_M_06_CIS: Attagene CIS-FACTORIAL HepG2 Assay for M06 Transcription Factor (Internal Marker) (AID 2282950); conditions: HepG2 Attagene CIS-FACTORIAL M06 internal marker reporter; actives raise or lower the signal
# In short: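 Fluorescence-labelled RT-PCR products from cis-promoter reporter units, cut with HpaI and resolved by capillary electrophoresis, give the signal. Cells are human HepG2, dosed for 24 h. Serves as background control, fitted relative to DMSO.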
# [5] = biological target: Hypoxia-inducible factor 1-alpha (Homo sapiens) (UniProt Q16665); experiment: ATG_HIF1a_CIS: Attagene CIS-FACTORIAL HepG2 Assay for human Hypoxia Inducible Factor 1 (HIF1A) (AID 2282951); conditions: HepG2 Attagene cis-factorial HIF1a reporter transcription; actives raise or lower the signal
# In short: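 RT-PCR/capillary electrophoresis fluorescence readout of reporter transcripts from endogenous-TF-driven cis elements in transfected HepG2 cells, 24 h exposure; activity fitted in both directions against DMSO controls.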
# [6] = biological target: Hepatocyte nuclear factor 6 (Homo sapiens) (UniProt Q9UBC0); experiment: ATG_HNF6_CIS: Attagene CIS-FACTORIAL HepG2 Assay for human Hepatocyte Nuclear Factor 6 (HNF6) (AID 2282952); conditions: HepG2 Attagene cis-factorial HNF6 reporter transcription; actives raise or lower the signal
# In short: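 First, HepG2 cells were transfected with the multiplexed cis reporter library and dosed with chemical for 24 h. Next, RNA was reverse-transcribed, PCR-amplified and fluorescently labelled. Finally, HpaI-digested fragments were read by capillary electrophoresis.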
# [7] = biological target: Heat shock factor protein 1 (Homo sapiens) (UniProt Q00613); experiment: ATG_HSE_CIS: Attagene CIS-FACTORIAL HepG2 Assay for human Heat Shock Transcription Factor 1 (HSE) (AID 2282953); conditions: HepG2 HSE cis-reporter, Attagene RNA transcription; actives raise or lower the signal
# In short: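 After a 24 h incubation with test chemical, transfected HepG2 cells were harvested for RNA; reporter transcripts were measured by RT-PCR and capillary electrophoresis. Values reflect gain or loss of signal relative to DMSO.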
# [8] = ATG_MRE_CIS: Attagene CIS-FACTORIAL HepG2 Assay for human Metal Responsive Element (MRE) (AID 2282954); conditions: HepG2 MRE cis-reporter transcription, Attagene multiplex; actives raise or lower the signal
# In short: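 Measured here is mRNA induction from an MRE cis-element reporter in HepG2 after 24 h, quantified by fluorescence of labelled RT-PCR products on capillary electrophoresis; gain- and loss-of-signal fits use DMSO as baseline.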
# [9] = biological target: Paired box protein Pax-6 (Homo sapiens) (UniProt P26367); experiment: ATG_Pax6_CIS: Attagene CIS-FACTORIAL HepG2 Assay for human Paired Box 6 (PAX6) (AID 2282956); conditions: HepG2 CIS-FACTORIAL PAX6 reporter transcription, RNA readout; actives raise or lower the signal
# In short: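 DMSO-referenced bidirectional fits of reporter mRNA fluorescence; HepG2 with transient cis-promoter MRTUs, 24 h post-dose, RT-PCR plus capillary electrophoresis detection.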
# [10] = ATG_PXRE_CIS: Attagene CIS-FACTORIAL HepG2 Assay for human Pregnane X Receptor Element (PXRE) (AID 2282957); conditions: HepG2 Attagene CIS-FACTORIAL PXRE reporter, mRNA; actives raise or lower the signal
# In short: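 After a 24 h chemical incubation, total RNA from transfected HepG2 cells was reverse-transcribed and reporter cDNA amplified, FAM-labeled, HpaI-digested and sized by capillary electrophoresis. DMSO served as baseline for bidirectional curve fitting.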
# [11] = ATG_PPRE_CIS: Attagene CIS-FACTORIAL HepG2 Assay for human Peroxisome Proliferator-activated Response Element (PPRE) (AID 2282958); conditions: HepG2 PPRE cis-element reporter, Attagene transcription factor profiling; actives raise or lower the signal
# In short: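 Read-out: fluorescent reporter mRNA fragments resolved by capillary electrophoresis after RT-PCR. HepG2 cells carried transiently transfected PPRE-driven cis reporter constructs and were dosed for 24 h; gain or loss of signal fitted relative to DMSO.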
# [12] = ATG_RORE_CIS: Attagene CIS-FACTORIAL HepG2 Assay for human RAR-related Orphan Receptor Element (RORE) (AID 2282959); conditions: HepG2 Attagene cis-factorial RORE reporter, mRNA; actives raise or lower the signal
# In short: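 Readout: fluorescent reporter mRNA by RT-PCR plus capillary electrophoresis, 24 h after dosing transfected HepG2 cells. Endogenous transcription factor activity on a cis promoter element is measured. Gain or loss of signal fitted against DMSO.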
# [13] = ATG_Sox_CIS: Attagene CIS-FACTORIAL HepG2 Assay for human SRY-box transcription factor (SOX) (AID 2282960); conditions: HepG2 Attagene cis-factorial SOX reporter, mRNA; actives raise or lower the signal
# In short: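 Read-out: fluorescent RT-PCR products of SOX1-linked reporter transcripts resolved by capillary electrophoresis, fitted bidirectionally against DMSO. Transiently transfected HepG2 cells, 24 h after chemical exposure, endogenous transcription factor activity.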
# [14] = biological target: Transcription factor Sp1 (Homo sapiens) (UniProt P08047); experiment: ATG_Sp1_CIS: Attagene CIS-FACTORIAL HepG2 Assay for human Specificity Protein 1 (Sp1) (AID 2282961); conditions: HepG2 Sp1 cis-reporter transcription, actives raise or lower the signal
# In short: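 Read-out: fluorescence of 6-FAM-labeled, HpaI-digested RT-PCR products separated by capillary electrophoresis. HepG2 cells carried transfected cis-element reporter units and were exposed to chemicals for 24 h; gain or loss of signal fitted relative to DMSO.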
# [15] = ATG_SREBP_CIS: Attagene CIS-FACTORIAL HepG2 Assay for human Sterol Regulatory Element Binding (SREBP) (AID 2282962); conditions: HepG2 Attagene cis-factorial SREBP reporter, mRNA; actives raise or lower the signal
# In short: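 In this cis-format assay, HepG2 liver cells express reporters controlled by promoter elements responsive to native transcription factors. Exposure lasts 24 h; reporter mRNA fluorescence from capillary electrophoresis gives the signal, fitted bidirectionally against DMSO.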
# [16] = biological target: Signal transducer and activator of transcription 3 (Homo sapiens) (UniProt P40763); experiment: ATG_STAT3_CIS: Attagene CIS-FACTORIAL HepG2 Assay for human Signal Transducer and Activator of Transcription 3 (STAT3) (AID 2282963); conditions: HepG2, Attagene cis-factorial STAT3 reporter transcription; actives raise or lower the signal
# In short: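 Fluorescence intensity of 6-FAM-labelled reporter fragments, separated by capillary electrophoresis after RT-PCR, gave the signal. Cells were HepG2 transfected with cis-element reporter units and treated 24 h; fitting was bidirectional relative to DMSO.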
# [17] = ATG_TA_CIS: Attagene CIS-FACTORIAL HepG2 Assay for human TA Basal Promoter (AID 2282964); conditions: HepG2 Attagene CIS-factorial TA basal promoter reporter; actives raise or lower the signal
# In short: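 Multiplexed mRNA reporter assay, HepG2, 24 h. Reporter cDNA amplified, 6-FAM primer-extended, HpaI-cut, CE-sized; DMSO = negative control and baseline.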
# [18] = ATG_TCF_b_cat_CIS: Attagene CIS-FACTORIAL HepG2 Assay for human T-Cell-Factor with beta-catenin (TCF/b-cat) (AID 2282965); conditions: HepG2 TCF/beta-catenin cis-reporter transcription, actives raise or lower the signal
# In short: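 HepG2 cells transiently transfected with cis-promoter-driven multiplexed reporter units; reporter mRNA measured 24 h after dosing by RT-PCR, FAM labelling, HpaI digestion and capillary electrophoresis. Bidirectional fitting relative to DMSO baseline.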
# [19] = ATG_M_32_CIS: Attagene CIS-FACTORIAL HepG2 Assay for M32 Transcription Factor (Internal Marker) (AID 2282949); conditions: HepG2 Attagene cis-factorial M32 reporter, mRNA; actives raise or lower the signal;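 also: background control marker of the multiplexed CIS panel rather than a real target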
# In short: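 HepG2 human liver cells transiently transfected with cis-promoter-driven multiple reporter transcription units, dosed 24 h. Reporter mRNA quantified by RT-PCR, FAM-labelled primer extension, HpaI digest and capillary electrophoresis; bidirectional fit versus DMSO baseline.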
# [20] = ATG_PBREM_CIS: Attagene CIS-FACTORIAL HepG2 Assay for human Phenobarbital-responsive Enhancer Module (PBREM) (AID 2282955); conditions: HepG2 PBREM cis-reporter, Attagene multiplexed transcription; actives raise or lower the signal
# In short: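 Reporter mRNA read by RT-PCR, 6-FAM primer extension, HpaI digestion and capillary electrophoresis. Transfected HepG2 cells, 24 h compound exposure. Gain or loss of signal fitted bidirectionally relative to DMSO baseline.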
# Hypoxia-inducible factor 1-alpha (Homo sapiens), sequence (Q16665 whole entry, looked up): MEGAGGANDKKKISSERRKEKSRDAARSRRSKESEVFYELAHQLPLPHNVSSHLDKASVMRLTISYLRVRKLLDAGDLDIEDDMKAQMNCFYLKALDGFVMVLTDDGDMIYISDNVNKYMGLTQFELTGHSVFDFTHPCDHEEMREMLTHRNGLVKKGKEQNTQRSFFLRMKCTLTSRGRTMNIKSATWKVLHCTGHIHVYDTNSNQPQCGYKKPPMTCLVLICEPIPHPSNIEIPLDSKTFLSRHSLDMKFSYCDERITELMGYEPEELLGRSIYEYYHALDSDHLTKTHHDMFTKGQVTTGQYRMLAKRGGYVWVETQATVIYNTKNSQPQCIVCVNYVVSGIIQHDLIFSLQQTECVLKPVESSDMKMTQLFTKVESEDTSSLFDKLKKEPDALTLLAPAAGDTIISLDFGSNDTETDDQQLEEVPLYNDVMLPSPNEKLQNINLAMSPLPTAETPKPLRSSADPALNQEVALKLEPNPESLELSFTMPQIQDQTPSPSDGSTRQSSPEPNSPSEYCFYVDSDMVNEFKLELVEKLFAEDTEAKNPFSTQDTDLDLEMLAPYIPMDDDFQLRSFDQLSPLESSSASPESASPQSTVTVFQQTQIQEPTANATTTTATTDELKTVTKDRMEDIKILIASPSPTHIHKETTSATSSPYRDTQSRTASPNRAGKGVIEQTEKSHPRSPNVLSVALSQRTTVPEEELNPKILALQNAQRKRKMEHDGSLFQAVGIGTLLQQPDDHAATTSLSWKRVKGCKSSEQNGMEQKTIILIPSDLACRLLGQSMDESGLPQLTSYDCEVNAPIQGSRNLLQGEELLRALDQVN
# Signal transducer and activator of transcription 3 (Homo sapiens), sequence (P40763 whole entry, looked up, the tested form may be a part): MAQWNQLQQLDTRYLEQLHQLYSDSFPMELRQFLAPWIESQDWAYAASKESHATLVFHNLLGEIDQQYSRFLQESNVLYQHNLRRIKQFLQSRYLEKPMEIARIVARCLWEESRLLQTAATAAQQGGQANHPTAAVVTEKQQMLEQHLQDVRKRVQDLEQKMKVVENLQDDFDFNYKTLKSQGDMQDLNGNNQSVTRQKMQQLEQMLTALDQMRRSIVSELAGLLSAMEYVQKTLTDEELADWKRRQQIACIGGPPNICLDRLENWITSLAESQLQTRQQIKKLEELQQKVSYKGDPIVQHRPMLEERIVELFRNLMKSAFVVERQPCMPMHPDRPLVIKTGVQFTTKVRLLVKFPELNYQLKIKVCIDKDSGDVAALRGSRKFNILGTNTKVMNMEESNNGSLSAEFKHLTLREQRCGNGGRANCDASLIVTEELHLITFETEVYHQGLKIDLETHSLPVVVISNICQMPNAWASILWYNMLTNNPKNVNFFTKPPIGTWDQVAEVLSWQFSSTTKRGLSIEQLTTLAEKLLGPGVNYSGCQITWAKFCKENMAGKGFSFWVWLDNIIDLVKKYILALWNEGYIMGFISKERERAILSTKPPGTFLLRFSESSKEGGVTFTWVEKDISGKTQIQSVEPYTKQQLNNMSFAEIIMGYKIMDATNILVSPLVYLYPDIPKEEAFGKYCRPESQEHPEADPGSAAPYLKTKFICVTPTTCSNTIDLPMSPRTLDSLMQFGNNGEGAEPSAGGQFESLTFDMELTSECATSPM
# Paired box protein Pax-6 (Homo sapiens), sequence (P26367 whole entry, looked up): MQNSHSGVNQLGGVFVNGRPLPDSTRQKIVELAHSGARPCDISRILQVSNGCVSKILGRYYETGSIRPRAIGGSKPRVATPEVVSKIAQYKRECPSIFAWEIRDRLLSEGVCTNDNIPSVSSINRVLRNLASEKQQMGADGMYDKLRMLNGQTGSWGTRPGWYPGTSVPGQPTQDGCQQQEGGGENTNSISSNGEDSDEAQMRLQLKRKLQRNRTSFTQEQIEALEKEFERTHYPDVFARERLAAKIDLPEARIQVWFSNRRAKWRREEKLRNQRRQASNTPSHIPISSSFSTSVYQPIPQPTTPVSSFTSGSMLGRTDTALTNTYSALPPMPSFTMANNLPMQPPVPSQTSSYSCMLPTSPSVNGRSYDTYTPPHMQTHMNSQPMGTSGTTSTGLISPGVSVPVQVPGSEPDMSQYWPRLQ
# Bile acid receptor (Homo sapiens), sequence (Q96RI1 whole entry, looked up): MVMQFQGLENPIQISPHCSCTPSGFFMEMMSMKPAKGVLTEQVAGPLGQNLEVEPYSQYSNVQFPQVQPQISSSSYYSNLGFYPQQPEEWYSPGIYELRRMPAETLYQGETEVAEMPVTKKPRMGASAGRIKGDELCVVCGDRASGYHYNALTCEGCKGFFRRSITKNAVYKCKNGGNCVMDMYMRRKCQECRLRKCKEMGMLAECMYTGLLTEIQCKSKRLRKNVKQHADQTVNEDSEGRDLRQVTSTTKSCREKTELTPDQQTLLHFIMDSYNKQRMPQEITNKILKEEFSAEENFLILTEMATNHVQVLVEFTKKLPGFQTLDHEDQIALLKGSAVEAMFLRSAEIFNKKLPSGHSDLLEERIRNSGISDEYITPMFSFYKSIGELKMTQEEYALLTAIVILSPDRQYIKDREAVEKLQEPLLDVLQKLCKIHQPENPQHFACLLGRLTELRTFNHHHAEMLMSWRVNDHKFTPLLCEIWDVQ
# Hepatocyte nuclear factor 6 (Homo sapiens), sequence (Q9UBC0 whole entry, looked up, the tested form may be a part): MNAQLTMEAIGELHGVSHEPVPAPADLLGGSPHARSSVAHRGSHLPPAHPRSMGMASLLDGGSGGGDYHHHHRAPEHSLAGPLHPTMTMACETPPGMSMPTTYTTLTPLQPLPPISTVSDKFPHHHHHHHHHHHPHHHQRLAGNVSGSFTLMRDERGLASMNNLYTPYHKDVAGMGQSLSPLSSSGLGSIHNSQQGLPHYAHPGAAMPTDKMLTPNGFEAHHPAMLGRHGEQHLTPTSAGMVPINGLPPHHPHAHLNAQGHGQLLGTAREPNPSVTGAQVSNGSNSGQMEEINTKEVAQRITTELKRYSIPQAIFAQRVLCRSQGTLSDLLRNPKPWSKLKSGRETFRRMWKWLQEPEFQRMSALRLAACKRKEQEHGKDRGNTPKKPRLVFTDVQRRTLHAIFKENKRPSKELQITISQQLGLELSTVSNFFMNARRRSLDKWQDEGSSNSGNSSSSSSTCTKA
# Heat shock factor protein 1 (Homo sapiens), sequence (Q00613 whole entry, looked up): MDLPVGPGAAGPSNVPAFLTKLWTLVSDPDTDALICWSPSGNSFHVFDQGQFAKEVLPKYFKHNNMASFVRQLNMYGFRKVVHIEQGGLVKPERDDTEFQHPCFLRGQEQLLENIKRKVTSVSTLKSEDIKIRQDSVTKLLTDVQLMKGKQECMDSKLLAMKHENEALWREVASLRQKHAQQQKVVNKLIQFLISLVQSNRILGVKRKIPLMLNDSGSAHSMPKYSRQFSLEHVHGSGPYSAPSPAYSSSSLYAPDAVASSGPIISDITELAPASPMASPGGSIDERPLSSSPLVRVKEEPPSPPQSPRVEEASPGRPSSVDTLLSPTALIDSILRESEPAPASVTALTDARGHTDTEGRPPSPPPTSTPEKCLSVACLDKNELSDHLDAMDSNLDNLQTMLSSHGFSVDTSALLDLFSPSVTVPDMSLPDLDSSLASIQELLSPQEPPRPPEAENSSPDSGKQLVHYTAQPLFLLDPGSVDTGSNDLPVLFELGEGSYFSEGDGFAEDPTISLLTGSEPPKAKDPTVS
# Transcription factor Sp1 (Homo sapiens), sequence (P08047 whole entry, looked up): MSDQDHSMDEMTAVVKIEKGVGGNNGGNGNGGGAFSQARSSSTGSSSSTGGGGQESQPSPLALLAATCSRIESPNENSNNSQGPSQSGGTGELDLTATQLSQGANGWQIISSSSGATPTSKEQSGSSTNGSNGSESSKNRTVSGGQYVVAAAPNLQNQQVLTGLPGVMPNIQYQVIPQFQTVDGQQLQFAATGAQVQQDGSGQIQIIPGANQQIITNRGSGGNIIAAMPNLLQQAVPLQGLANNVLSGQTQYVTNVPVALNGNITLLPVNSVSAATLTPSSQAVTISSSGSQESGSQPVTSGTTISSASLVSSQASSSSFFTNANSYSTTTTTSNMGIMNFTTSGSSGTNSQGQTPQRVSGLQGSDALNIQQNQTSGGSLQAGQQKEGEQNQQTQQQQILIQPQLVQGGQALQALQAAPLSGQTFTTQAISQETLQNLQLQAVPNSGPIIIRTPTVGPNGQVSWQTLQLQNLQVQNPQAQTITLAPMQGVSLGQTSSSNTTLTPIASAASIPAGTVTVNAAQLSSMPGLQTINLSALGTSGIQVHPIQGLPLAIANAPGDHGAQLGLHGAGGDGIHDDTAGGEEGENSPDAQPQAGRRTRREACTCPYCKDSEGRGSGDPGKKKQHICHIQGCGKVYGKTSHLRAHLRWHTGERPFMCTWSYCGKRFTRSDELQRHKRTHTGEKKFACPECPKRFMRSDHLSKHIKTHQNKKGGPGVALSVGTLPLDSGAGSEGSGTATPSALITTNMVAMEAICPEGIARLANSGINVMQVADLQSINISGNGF
smiles,measurement,setting,value
O=C(Cl)c1ccc(Cl)cc1,outcome,[1],inactive
same,outcome,[2],inactive
same,outcome,[3],inactive
same,outcome,[4],inactive
same,outcome,[5],inactive
same,outcome,[6],inactive
same,outcome,[7],inactive
same,outcome,[8],inactive
same,outcome,[9],inactive
same,outcome,[10],inactive
same,outcome,[11],inactive
same,outcome,[12],inactive
same,outcome,[13],inactive
same,outcome,[14],inactive
same,outcome,[15],inactive
same,outcome,[16],inactive
same,outcome,[17],inactive
same,outcome,[18],inactive
CC(=[OH+])/C=C(/C)[O-].CC(=[OH+])/C=C(/C)[O-].CC(=[OH+])/C=C(/C)[O-].[Fe],outcome,[1],inactive
same,outcome,[3],inactive
same,outcome,[4],inactive
same,outcome,[5],inactive
same,outcome,[6],inactive
same,outcome,[7],inactive
same,outcome,[8],inactive
same,outcome,[9],inactive
same,outcome,[10],inactive
same,outcome,[11],inactive
same,outcome,[12],inactive
same,outcome,[13],inactive
same,outcome,[14],inactive
same,outcome,[15],inactive
same,outcome,[16],inactive
same,outcome,[17],inactive
CC(=[OH+])/C=C(/C)[O-].CC(=[OH+])/C=C(/C)[O-].CC(=[OH+])/C=C(/C)[O-].[Al],outcome,[1],inactive
same,outcome,[3],inactive
same,outcome,[19],inactive
same,outcome,[4],inactive
same,outcome,[5],inactive
same,outcome,[6],inactive
same,outcome,[7],inactive
same,outcome,[8],inactive
same,outcome,[9],inactive
same,outcome,[10],inactive
same,outcome,[11],inactive
same,outcome,[12],inactive
same,outcome,[13],inactive
same,outcome,[14],inactive
same,outcome,[15],inactive
same,outcome,[16],inactive
same,outcome,[17],inactive
CCSC(C)CC1CC(=O)C(C(CC)=NOC/C=C/Cl)=C(O)C1 (centres undefined),outcome,[1],inactive
same,outcome,[3],inactive
same,outcome,[4],inactive
same,outcome,[5],inactive
same,outcome,[6],inactive
same,outcome,[7],inactive
same,outcome,[8],inactive
same,outcome,[9],inactive
same,AC50,[10],5.61 µM (active)
same,outcome,[11],inactive
same,outcome,[12],inactive
same,outcome,[13],inactive
same,outcome,[14],inactive
same,outcome,[15],inactive
same,outcome,[16],inactive
same,outcome,[17],inactive
same,outcome,[18],inactive
CCN1CCC2(CC1)COc1cc3c(cc12)N(C(=O)c1ccc(-c2ccc(-c4nnc(C)o4)cc2C)cc1)CC3,outcome,[1],inactive
same,outcome,[3],inactive
same,outcome,[4],inactive
same,outcome,[5],inactive
same,outcome,[6],inactive
same,outcome,[7],inactive
same,outcome,[8],inactive
same,outcome,[20],inactive
same,outcome,[9],inactive
same,outcome,[10],inactive
same,outcome,[11],inactive
same,outcome,[12],inactive
same,outcome,[13],inactive
same,outcome,[14],inactive
same,outcome,[15],inactive
same,outcome,[16],inactive
same,outcome,[17],inactive
same,AC50,[18],6.25 µM (active)
[O-][Cl+2]([O-])O,outcome,[1],inactive
same,outcome,[3],inactive
same,outcome,[4],inactive
same,outcome,[5],inactive
same,outcome,[6],inactive
same,outcome,[7],inactive
same,outcome,[8],inactive
same,outcome,[20],inactive
same,outcome,[9],inactive
same,outcome,[13],inactive
same,outcome,[14],inactive
same,outcome,[15],inactive
same,outcome,[16],inactive
same,outcome,[17],inactive
same,outcome,[18],inactive
O=C(O)C(F)(F)C(F)(F)C(F)(F)C(F)(F)C(F)(F)C(F)(F)F,outcome,[1],inactive
same,outcome,[3],inactive
same,outcome,[19],inactive
same,outcome,[4],inactive
same,outcome,[5],inactive
same,outcome,[6],inactive
same,outcome,[7],inactive
same,outcome,[8],inactive
same,outcome,[20],inactive
same,outcome,[9],inactive
same,AC50,[10],40.2 µM (active)
same,outcome,[10],inactive
same,AC50,[11],63.7 µM (active)
same,outcome,[11],inactive
same,outcome,[12],inactive
same,outcome,[13],inactive
same,outcome,[14],inactive
same,outcome,[15],inactive
same,outcome,[16],inactive
same,outcome,[17],inactive
CN(C)P(=O)(N(C)C)N(C)C,outcome,[1],inactive
same,outcome,[3],inactive
same,outcome,[19],inactive
same,outcome,[4],inactive
same,outcome,[5],inactive
same,outcome,[6],inactive
same,outcome,[7],inactive
same,outcome,[8],inactive
same,outcome,[9],inactive
same,outcome,[10],inactive
same,outcome,[11],inactive
same,outcome,[12],inactive
same,outcome,[13],inactive
same,outcome,[14],inactive
same,outcome,[15],inactive
same,outcome,[16],inactive
same,outcome,[17],inactive
same,outcome,[18],inactive
